Experimental data taken from PubChem BioAssay (EPA / NIEHS).
Records with an inconclusive call do not appear. Calls of active or inactive are those of the source. The calls were made as follows: active = hit-call score of the fitted dose curve at least 0.9, where 1 is the maximum; inconclusive = response in the unintended direction; inactive = score below 0.9.

What follows are compounds tested on Glyceraldehyde-3-phosphate dehydrogenase (Homo sapiens) (UniProt P04406) (assay: CLD_GAPDH_24hr: CellzDirect (CLD) Gene Expression Assay for Baseline Control (Glyceraldehyde 3-phosphate dehydrogenase) at 24 hours (AID 2283692)).
Chain of Glyceraldehyde-3-phosphate dehydrogenase (Homo sapiens) (P04406 whole entry, looked up): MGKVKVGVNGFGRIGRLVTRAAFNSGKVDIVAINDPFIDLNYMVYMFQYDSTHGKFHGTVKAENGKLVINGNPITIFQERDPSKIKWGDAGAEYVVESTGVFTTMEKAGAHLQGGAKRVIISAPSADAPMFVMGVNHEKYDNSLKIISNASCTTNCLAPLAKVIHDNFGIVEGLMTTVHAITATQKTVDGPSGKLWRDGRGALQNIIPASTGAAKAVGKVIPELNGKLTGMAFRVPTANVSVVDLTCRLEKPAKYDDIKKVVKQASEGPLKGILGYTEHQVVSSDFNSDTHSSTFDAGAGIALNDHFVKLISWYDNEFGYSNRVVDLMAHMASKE
Procedure: CLD_24hr is a cell-based, multiplexed-readout assay that uses hepatocyte, a human liver primary cell, with measurements taken at 24 hours after chemical dosing in a 96-well plate.CLD_GAPDH_24hr is one of 16 assay component(s) measured or calculated from the CLD_24hr assay. It is designed to make measurements of mRNA induction, a form of inducible reporter, as detected with chemiluminescence signals by Quantitative Nuclease Protection Assay (qNPA) technology.Data from the assay component CLD_GAPDH_24hr was analyzed at the endpoint, CLD_GAPDH_24hr, in the positive analysis fitting direction relative to DMSO as the negative control and baseline of activity. Using a type of inducible reporter, gain-of-signal activity can be used to understand changes in the reporter gene as they relate to the gene GAPDH. Furthermore, this assay endpoint can be referred to as a secondary readout, because this assay has produced multiple assay endpoints where this one serves a background control function. To generalize the intended target to other relatable targets, this assay endpoint is annotated to the background measurement intended target family, where subfamily is baseline control.
Human hepatocyte cultures were treated daily for two consecutive days with fresh dosing solutions containing appropriate concentrations of the 320 ToxCast chemicals (chemical identities were blinded to CellzDirect and other ToxCast collaborators), vehicle control (0.2% DMSO), and positive control inducers as summarized in Table 1. Due to the large number of treatment groups and chemicals examined, the ToxCast chemicals were divided into two groups (spanning two independent cultures of hepatocytes from separate donor preparations (Hu778: ToxCast plates 1 and 2; Hu776: ToxCast plates 3 and 4). Each preparation of human hepatocyte cultures was treated with respective vehicle control, medium only control, set of six positive controls/reference chemicals for the five hepatic receptor pathways, and a subset of eight of the ToxCast chemicals (indoxacarb, pyrithiobac-sodium, norflurazon, cyhalofop-butyl, methomyl, thiram, acetochlor, and propiconazole). These replicate data, coupled with internal replicates designed within the blinded ToxCast chemical library, provided additional data to evaluate interindividual differences between hepatocyte preparations and their potential impact on chemical profiles.Cell morphology and integrity were evaluated using phase-contrast microscopy as an indicator of hepatocyte cell health (Tyson & Green, 1987). Cultures for each treatment group (i.e., media, vehicle [0.2% DMSO], positive control inducers [multiple concentrations], and the ToxCast chemicals [multiple concentrations]) were observed and cell morphology was assessed relative to vehicle control cultures at each harvest time point (0, 6, 24, or 48 h). […] Images were evaluated at the conclusion of the study to assess changes in cell integrity and account for the effects of chemical exposure on uncharacteristic changes in concentration-dependent gene expression profiles. The results from these determinations of apparent cytotoxicity were annotated (yes/no) alongside the corresponding qNPA data for reference.At the conclusion of each treatment period, hepatocyte cultures (96-well) were washed with 1 volume of HBSS, lysed by addition of 25 ul ArrayPlate lysis buffer (HTG, Tucson, AZ), and 70 ul/well of Denaturation Oil, denatured by incubation at 95C for 10 min, and frozen at approximately -70C until analysis by nuclease protection assay (qNPA) (Roberts et al., 2007). For qNPA analysis, cell lysates were thawed at 50C for approximately 30 min, qNPA probes were added, and samples were incubated at 95C for 10 min to begin the detection process by denaturing the target RNA, dissociating the duplexes and secondary structure hybridization. At the conclusion of the hybridization period, S1 nuclease reagent was added to each sample to digest all nonprotected nucleotides at 50C for 60-90 min. […]
`CCON=C(CC)C1=C(O)CC(c2c(C)cc(C)cc2C)CC1=O` (stereo not drawn) was tested, and the outcome was “inactive”.
With `COc1nc(C)nc(NC(=O)NS(=O)(=O)c2ccccc2CCC(F)(F)F)n1` the outcome was “inactive”.
With `CN(C)C(=S)SSC(=S)N(C)C` the outcome was “inactive”.
For `CCCCC(CC)COC(=O)c1ccccc1C(=O)OCC(CC)CCCC` (stereo not drawn), the outcome was “inactive”.
With `COC(=O)C=C(C)OP(=O)(OC)OC` the outcome was “inactive”.
`CCCCOC(=O)c1ccccc1C(=O)OCCCC` was tested, and the outcome was “inactive”.
With `COc1nc(C)nc(NC(=O)NS(=O)(=O)c2ccccc2Cl)n1` the outcome was “inactive”.
`C=CCC1=C(C)C(OC(=O)C2C(C=C(C)C)C2(C)C)CC1=O` (stereo not drawn) was tested, and the outcome was “inactive”.
In the case of `COC(=O)C(C)Oc1ccc(Oc2ccc(Cl)cc2Cl)cc1` (stereo not drawn), the outcome is reported as “inactive”.
`CC(C)C1(C)N=C(c2nc3ccccc3cc2C(=O)O)NC1=O` (stereo not drawn) was tested, and the outcome was “inactive”.
In the case of `COC(=O)c1ccccc1C(=O)OC`, the outcome is reported as “inactive”.
`N#CC(CCc1ccc(Cl)cc1)(Cn1cncn1)c1ccccc1` (stereo not drawn) was tested, and the outcome was “inactive”.
In the case of `CC(Oc1ccc(Cl)cc1Cl)C(=O)O` (stereo not drawn), the outcome is reported as “inactive”.
`Oc1ccccc1-c1ccccc1` was tested, and the outcome was “inactive”.
With `CCCCNC(=O)n1c(NC(=O)OC)nc2ccccc21` the outcome was “inactive”.
`COP(=S)(OC)Oc1nc(Cl)c(Cl)cc1Cl` was tested, and the outcome was “inactive”.
`CCCCNC(=O)OCC#CI` was tested, and the outcome was “inactive”.
`C=CC1(C)OC(=O)N(c2cc(Cl)cc(Cl)c2)C1=O` (stereo not drawn) was tested, and the outcome was “inactive”.
In the case of `Cc1ccc(-c2c(Cl)nc(C#N)n2S(=O)(=O)N(C)C)cc1`, the outcome is reported as “inactive”.
`COP(N)(=O)SC` (stereo not drawn) was tested, and the outcome was “inactive”.
`CNC(=S)S` was tested, and the outcome was “inactive”.
For `O=C(O)COc1nc(Cl)c(Cl)cc1Cl`, the outcome was “inactive”.
With `N#Cc1cc(Br)c(O)c(Br)c1` the outcome was “inactive”.
